# Test results taken from PubChem BioAssay (NCATS).
# Records with an inconclusive call do not appear. Calls of active or inactive are those of the source. Calls follow the shape of the dose curve; as a rule, active = well fitted inhibition curve with a large enough effect; inconclusive = small, poorly fitted or top-dose-only effect; inactive = flat fitted curve, though single readings scatter.
# Test system: CP203
# Test: qHTS profiling for inhibitors of Plasmodium falciparum proliferation (AID 504749); also: nearly all actives have a fitted effect of over 60% in size;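 as to activity, negative = inhibition: 0% = DMSO vehicle and full inhibition = artemisinin control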
# Details: P. falciparum in erythrocytes, SYBR Green DNA, 72 h; series mostly up to 28.7 µM; activity, negative = inhibition: at the top concentration
# Source text: NIH National Institute of Allergy and Infectious Diseases [NIAID] NIH Chemical Genomics Center [NCGC] MLPCN Grant: None Assay Provider: Xinzhuan Su, NIAID NCGC Assay Overview: Plasmodium falciparum is a virulent malarial parasite that kills 1-2 million people worldwide each year. Transmitted by mosquitoes, the sporozoite form of the parasite enters the blood stream to infect hepatocytes, where they become merozoites that infect red blood cells (erythrocytes). Within erythrocytes, merozoites begin a […] cycle of growth and division, after which the parasite is released to infect new red blood cells. Gametocytes, which form within erythrocytes as well, circulate in the bloodstream and are ingested by the mosquito, thereby completing the life cycle. To profile malarial isolates for differential chemical responses and to identify inhibitors of malarial growth, an assay that measures P. falciparum growth and replication within erythrocytes was employed. This assay uses a DNA binding fluorescent dye (SYBR Green) to detect parasite DNA following cell lysis. Because mature erythrocytes lack DNA, only Plasmodium-derived DNA is detected.
# NCGC Assay Protocol Summary: The SYBR Green viability assay was adapted from a method described previously (Plouffe et al., 2008). For screening 3 ul culture medium was dispensed into 1536 well black clear bottom plates (Aurora Biotechnologies) using a Multidrop Combi (Thermo Fisher Scientific Inc.), 23 nL compounds in DMSO were added by a pin tool (Kalypsys), and 5 ul of erythrocytes infected with P. falciparum (0.3% parasitemia, 2.5% hematocrit final concentration) were added. The plates were incubated at 37 C in a humidified incubator in 5% CO2 for 72 h, and 2 ul lysis buffer (20 mM Tris HCl, 10 mM EDTA, 0.16% saponin, 1.6% triton X, 10X SYBR Green I supplied as 10,000X […] by Invitrogen) was added to each well. The plates were mixed for 25 sec with gentle shaking and incubated overnight at room temperature in the dark. The following morning, fluorescence intensity at 485(14) nm excitation and 535(25) nm emission wavelengths was measured on an EnVision (Perkin Elmer) plate reader. Plate reads were normalized relative to the control inhibitor (0.29 uM artemisinin) and vehicle (DMSO) wells present on each plate and then corrected by an algorithm using vehicle-only control plates at the beginning and end of the compound plate stack.
# Potency is read from the fitted curve at half-maximal effect.
SMILES,"activity, negative = inhibition",Potency
Oc1c(Cl)cc(Cl)cc1Sc1cc(Cl)cc(Cl)c1O,4.53% (inactive),
NCCc1ccn[nH]1,9.87% [at 12.8 µM] (inactive),
CN1C2CCC1CC(OC(=O)c1c[nH]c3ccccc13)C2 (stereo not given),10.3% (inactive),
CC(O)C(=O)O (stereo not given),-3.04% (inactive),
Cc1c(F)c(N2CCNC(C)C2)cc2c1c(=O)c(C(=O)O)cn2C1CC1 (stereo not given),-20% (inactive),
CC1=C(C(=O)OC(C)C)C(c2cccc([N+](=O)[O-])c2)C(C(=O)OC2CN(C(c3ccccc3)c3ccccc3)C2)=C(N)N1 (stereo not given),,12 µM (active)
CC/C(=C(/CC)c1ccc(O)cc1)c1ccc(O)cc1,-3.03% (inactive),
Nc1ccc(C(=O)Nc2ccccc2N)cc1,14.1% (inactive),
CC(C)(C(=O)c1cccnc1)c1cccnc1,3.06% [at 12.8 µM] (inactive),
CCCCCCCCCCCCCCCCCC(=O)OCC(O)CO (stereo not given),0.46% (inactive),
CCOC(=O)n1ccn(C)c1=S,-0.831% [at 12.8 µM] (inactive),
C[N+]1(CCCCC[N+]2(C)CCCC2)CCCC1,4.82% (inactive),
Cc1ncc(CSSCc2cnc(C)c(O)c2CO)c(CO)c1O,-0.673% (inactive),
O=C1OC(c2ccc(O)cc2)(c2ccc(O)cc2)c2ccccc21,1.72% (inactive),
CN=C(NC#N)NCCSCc1csc(N=C(N)N)n1,1.64% (inactive),
O=C(COc1ccc(Cl)cc1)N1CCN(Cc2ccc3c(c2)OCO3)CC1,0.6% (inactive),
CCN1CCCC1=O,4.96% (inactive),
Cc1cccn2c(=O)c(-c3nnn[nH]3)cnc12,-0.25% (inactive),
OC(CCN1CCCCC1)(c1ccccc1)c1ccccc1,,16.9 µM (active)
CCCCOc1ccc(OCCCN2CCOCC2)cc1,-2.87% [at 12.8 µM] (inactive),

SMILES,"activity, negative = inhibition",Potency
C[C@H](O)C(=O)Nc1c(I)c(C(=O)NC(CO)CO)c(I)c(C(=O)NC(CO)CO)c1I,2.14% [at 12.8 µM] (inactive),
NCCC(O)(P(=O)(O)O)P(=O)(O)O,0.393% (inactive),
CCCCOc1ccc(C(=O)CCN2CCCCC2)cc1,-4.24% [at 12.8 µM] (inactive),
CN1CCC(=C2c3ccccc3Sc3ccccc32)CC1,,3.79 µM (active)
COc1c(C)c2c(c(O)c1C/C=C(\C)CCC(=O)O)C(=O)OC2,,3.22 µM (active)
N[C@H](CO)C(=O)O,-0.988% (inactive),
COc1cc(OC)cc(OC)c1,-0.51% (inactive),
C[C@H]1C[C@H]2[C@@H]3CCC4=CC(=O)C=C[C@]4(C)[C@@]3(Cl)[C@@H](O)C[C@]2(C)[C@@]1(O)C(=O)CO,-19.1% (inactive),
C[C@@H]1C(=O)NC2=Nc3cccc(Cl)c3CN21,-6.43% (inactive),
O=C1[C@H]2CCCC[C@H]2C(=O)N1CCCCN1CCN(c2nsc3ccccc23)CC1,-0.778% (inactive),
CC(=O)Oc1ccc(C(c2ccc(OC(C)=O)cc2)c2ccccn2)cc1,-4.9% (inactive),
C#C[C@]1(O)CC[C@H]2[C@@H]3CCc4cc(OC5CCCC5)ccc4[C@H]3CC[C@@]21C,4.14% (inactive),
CCOc1ccc(Cc2nccc3cc(OCC)c(OCC)cc23)cc1OCC,-20.8% [at 12.8 µM] (inactive),
CCCOC(C(=O)OC1CCN(C)CC1)(c1ccccc1)c1ccccc1,-15.9% (inactive),
NC(CO)(CO)CO,6.59% (inactive),
COc1cccc2c1C(=O)c1c(O)c3c(c(O)c1C2=O)C[C@@](O)(C(C)=O)C[C@@H]3O[C@H]1C[C@H](N)[C@H](O)[C@H](C)O1,,8.49 µM (active)
COc1cc2c(cc1OC)C(C(C(=O)N(CCc1ccc(OC)c(OC)c1OC)CCc1ccc(OC)c(OC)c1OC)c1ccccc1)=NCC2 (stereo not given),,6.75 µM (active)
CCOC(=O)/C=C(C)/C=C/C=C(C)/C=C/c1c(C)cc(OC)c(C)c1C,-14.4% (inactive),
CCOc1ccc(NC(=O)CC(C)O)cc1 (stereo not given),-6.51% (inactive),
CC(C)NC[C@@H](O)COc1cccc2ccccc12,,10.7 µM (active)
